The results in this text go back to PubChem BioAssay (NCI).

Among the test systems are SK-MEL-2 melanoma; SN12C renal; UO-31 renal; TK-10 renal; ACHN renal; CAKI-1 renal; A498 renal; CCRF-CEM leukemia; MOLT-4 leukemia.
What all share (test): NCI-60 one-dose screen, 48 h (100 = growth as untreated, 0 = no growth, -100 = all killed)
Holding throughout (settings): 10 µM

Structures are written as SMILES. This is part of a sample that, as a whole, favours compounds with a hit. Of some 83,000 tested, about 20% had one in any assay.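 Step 1: grow cells in 96-well plates. Step 2: add test compound at a single concentration. Step 3: incubate 48 h. Step 4: record percent growth.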 Values without a mark were called inactive. The source made the active and inactive calls. How the source made its calls: active means growth percent below 10; inactive means the rest.

`Cc1ccc(C2C=C(c3ccc(Cl)cc3)N=C3SC=CN32)c(Br)c1` (stereo not given): the growth was 105% in the assay with SK-MEL-2 melanoma; 94% in the assay with SN12C renal; 57.8% in the assay on UO-31 renal; 125% in the assay on TK-10 renal; 91.8% in the assay with ACHN renal; 65.1% with CAKI-1 renal. The growth in the assay on A498 renal is 87%; with CCRF-CEM leukemia it was 55.7%; in the assay with MOLT-4 leukemia it was 64.9%.

For `O=C(Nc1cccc(-c2nc3ccccc3[nH]2)c1)c1cccc(NC(=O)c2ccco2)c1`, the growth in the assay with SK-MEL-2 melanoma is 101%; in the assay with SN12C renal, 79.1%; in the assay with UO-31 renal, 73.2%; in the assay with TK-10 renal, 91.6%; in the assay on ACHN renal, 86%; in the assay on CAKI-1 renal, 77.6%. Moreover, the growth in the assay with A498 renal was 83.6%; with CCRF-CEM leukemia it was 68.3%; in the assay with MOLT-4 leukemia it was 86.4%.

As for `COc1ccc(-c2csc(NC(=O)CO[N+](=O)[O-])n2)cc1`, the growth with SK-MEL-2 melanoma is 81.6%; in the assay with SN12C renal it was 102%; in the assay on UO-31 renal, 83.1%; in the assay with TK-10 renal, 106%; in the assay on ACHN renal it was 101%; in the assay with CAKI-1 renal, 95.2%. Also, the growth in the assay on A498 renal was 126%; with CCRF-CEM leukemia, 97.9%; in the assay on MOLT-4 leukemia it was 93.1%.

Regarding `CCOc1ccc2c(c1)CC[C@@H]1[C@@H]2CC[C@]2(C)[C@@H](O)[C@@H](O)C[C@@H]12`, the growth was 115% with SK-MEL-2 melanoma; 93.7% with SN12C renal; 89.3% in the assay on UO-31 renal; 105% in the assay on TK-10 renal; 126% in the assay with ACHN renal; 89.8% in the assay on CAKI-1 renal. The growth in the assay with A498 renal was 107%; in the assay on CCRF-CEM leukemia, 87.9%; in the assay with MOLT-4 leukemia, 95.2%.

Consider `CC(C)/C=N/NC(N)=S`, for which the growth in the assay on SK-MEL-2 melanoma is 103%; with SN12C renal it was 85.5%; in the assay on UO-31 renal, 72.4%; in the assay with TK-10 renal it was 109%; in the assay on ACHN renal, 90.6%; in the assay on CAKI-1 renal, 89%. The growth with A498 renal is 82.7%; in the assay on CCRF-CEM leukemia it was 28.9%; with MOLT-4 leukemia, 64.9%.

For the molecule `CCOC(=O)[C@@H]1[C@H](c2ccccc2)[C@H]([N+](=O)[O-])[C@H](c2cn(-c3ccccc3)nc2C)N1Cc1ccccc1`, the growth is 85.5% in the assay with SK-MEL-2 melanoma; 88.8% in the assay on SN12C renal; 71.7% in the assay on UO-31 renal; 106% with TK-10 renal; 73.9% in the assay on ACHN renal; 69% with CAKI-1 renal. Also, the growth with A498 renal was 97.6%; in the assay on CCRF-CEM leukemia, 59.8%; with MOLT-4 leukemia, 51.7%.

On to `c1ccc(OCCC[P+](c2ccccc2)(c2ccccc2)c2ccccc2)cc1`, for which the growth was -11.5% (active) with SK-MEL-2 melanoma; 10.4% with SN12C renal; 63.8% in the assay with UO-31 renal; 18.1% in the assay on TK-10 renal; 66% in the assay on ACHN renal; 76.6% in the assay with CAKI-1 renal. The growth was 12.1% with A498 renal, 1.67% (active) with CCRF-CEM leukemia and 0.0403% (active) in the assay with MOLT-4 leukemia.

In the case of `COc1cc(C)c2sc3ccccc3c(=O)c2c1NCCN(C)C`, the growth with SK-MEL-2 melanoma was 121%; with SN12C renal it was 54.2%; in the assay on UO-31 renal it was 32%; in the assay with TK-10 renal it was 61.9%; in the assay with ACHN renal it was 38.4%; in the assay on CAKI-1 renal, 39.7%. Also, the results for the growth in the assay with A498 renal, in the assay on CCRF-CEM leukemia and in the assay with MOLT-4 leukemia were 55%, 22.6% and 1.59% (active), respectively.

On to `CCn1nc(-c2ccc(C(=O)OC)cc2)nc2c(=O)n(C)c(=O)nc1-2`, for which the growth was 96.6% in the assay with SK-MEL-2 melanoma; 76.6% in the assay with SN12C renal; 49.9% in the assay on UO-31 renal; 85.7% with TK-10 renal; -53.4% (active) in the assay on ACHN renal; 63.7% in the assay with CAKI-1 renal. Further, the values for the growth in the assay on A498 renal, with CCRF-CEM leukemia and in the assay on MOLT-4 leukemia were 108%, 83.9% and 101%, respectively.

For `CCCCCCCCCCCC(=O)NCCCN(C)C`, the growth in the assay on SK-MEL-2 melanoma is 92.2%; with SN12C renal, 86.6%; in the assay with UO-31 renal it was 85%; in the assay on TK-10 renal it was 96%; with ACHN renal, 99.9%; in the assay with CAKI-1 renal it was 83.4%. Further, the growth is 72.2% with A498 renal, 65% in the assay on CCRF-CEM leukemia and 88.9% in the assay with MOLT-4 leukemia.

For the molecule `CC(C)OP(=O)(O)c1ncc(-c2ccc(C(F)(F)F)cc2)c(NC2CCCCCC2)n1`, the growth was 65.4% with SK-MEL-2 melanoma; 54.4% in the assay on SN12C renal; 60.2% in the assay with UO-31 renal; 67% in the assay on TK-10 renal; 34.6% with ACHN renal; 87% in the assay on CAKI-1 renal. For the same molecule, the growth with A498 renal was 89.5%; in the assay with CCRF-CEM leukemia, 48.6%; in the assay with MOLT-4 leukemia, 80.4%.

As to `CC1(CO)CCCC12OCCO2` (stereo not given), the growth with SK-MEL-2 melanoma is 95.2%; in the assay with SN12C renal it was 100%; in the assay with UO-31 renal, 93.7%; in the assay with TK-10 renal, 107%; in the assay with ACHN renal, 102%; with CAKI-1 renal, 101%. The growth in the assay on A498 renal is 94.1%; in the assay with CCRF-CEM leukemia, 97.3%; in the assay on MOLT-4 leukemia, 107%.

On to `O=C1/C(=C/c2ccc(O)cc2)Cc2ccc(Cl)cc21`, for which the growth in the assay with SK-MEL-2 melanoma is 93%; with SN12C renal it was 77.8%; in the assay on UO-31 renal, 45.2%; with TK-10 renal, 127%; in the assay on ACHN renal, 80%; with CAKI-1 renal, 68.3%. In addition, the values for the growth in the assay on A498 renal, in the assay on CCRF-CEM leukemia and in the assay with MOLT-4 leukemia were 121%, 67.7% and 70.3%, respectively.

`O=C(Nc1ccc(Oc2ccc(Nc3nc4ccccc4s3)cc2)cc1)Nc1ccc(Cl)c(Cl)c1`: the growth in the assay with SK-MEL-2 melanoma was 50.7%; in the assay with SN12C renal, 24.9%; in the assay on UO-31 renal it was 25.8%; in the assay with TK-10 renal, 54.1%; in the assay on ACHN renal, 20.3%; in the assay on CAKI-1 renal, 37.6%. Moreover, the growth was 33.4% in the assay with A498 renal, 24.5% in the assay with CCRF-CEM leukemia and 9.65% (active) in the assay on MOLT-4 leukemia.

In the case of `FC(F)(F)c1ccc(-c2nc(-c3nc4cc(Cl)c(Cl)cc4[nH]3)c3ccccn23)cc1`, the growth in the assay with SK-MEL-2 melanoma is 68.6%; in the assay with SN12C renal it was 84.4%; in the assay on UO-31 renal, 58.5%; in the assay on TK-10 renal, 16.7%; in the assay with ACHN renal it was 63.6%; in the assay with CAKI-1 renal, 83.9%. Also, the values for the growth with A498 renal, with CCRF-CEM leukemia and in the assay with MOLT-4 leukemia were 38.5%, 81.6% and 63.5%, respectively.
